Source: PubChem BioAssay AID1159580 (chemical genetic matrix, 2015)
Screen size: about 5,500 compounds; about 2,000 (36%) were called active. Roughly 18% stayed inconclusive and do not appear here. Cut-off read from the data, not from the text of the source: active = normalized growth mostly below about 0.91 (no sharp cut-off); inconclusive = no clear call, values can overlap the other calls; inactive = mostly above about 0.92. The list shows a part of the results.

Assay: chemical genetic growth profiling, strain panel (AID 1159580);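 note: tested at 20 µM; growth read once vehicle control cultures reached saturation at 30 °C; 1 = growth at the plate median or of vehicle wells; lower values mean less growth of the strain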
Details: growth OD

Measured: normalized growth

NC(=O)NO
inactive: S. cerevisiae deletion strains, locus YJR066W, strain TOR1, active compounds read low 0.931 | S. cerevisiae deletion strains, locus YKL009W, strain mrt4, active compounds read low 0.998 | S. cerevisiae deletion strains, locus YKL068W, active compounds read low 0.997 | S. cerevisiae deletion strains, locus YKL085W, strain MDH1 (second series), active compounds read low 0.989 | S. cerevisiae deletion strains, locus YKL085W, strain MDH1, active compounds read low 0.989 | S. cerevisiae deletion strains, locus YKL160W, strain elf1, active compounds read low 1.03 | S. cerevisiae deletion strains, locus YKL190W, strain CNB1, active compounds read low 1.01 | S. cerevisiae deletion strains, locus YKR001C, strain vps1, active compounds read low 0.992 | S. cerevisiae deletion strains, locus YKR026C, strain gcn3, active compounds read low 1.02 | S. cerevisiae deletion strains, locus YKR091W, strain srl3, active compounds read low 1.01 | S. cerevisiae deletion strains, locus YLL001W, strain dnm1, active compounds read low 1.01 | S. cerevisiae deletion strains, locus YLL026W, active compounds read low 1.02 | S. cerevisiae deletion strains, locus YLL041C, strain sdh2, active compounds read low 1.02 | S. cerevisiae deletion strains, locus YLR027C, strain aat2, active compounds read low 1.03 | S. cerevisiae deletion strains, locus YLR039C, strain RIC1, active compounds read low 1 | S. cerevisiae deletion strains, locus YLR058C, strain SHM2, active compounds read low 1.01 | S. cerevisiae deletion strains, locus YLR102C, strain apc9, active compounds read low 1 | S. cerevisiae deletion strains, locus YLR113W, strain HOG1, active compounds read low 0.951 | S. cerevisiae deletion strains, locus YLR221C, strain rsa3, active compounds read low 1.01 | S. cerevisiae deletion strains, locus YLR258W, strain gsy2, active compounds read low 1.02 | S. cerevisiae deletion strains, locus YLR262C, strain YPT6 (second series), active compounds read low 1 | S. cerevisiae deletion strains, locus YLR262C, strain YPT6, active compounds read low 0.993 | S. cerevisiae deletion strains, locus YLR268W, strain sec22, active compounds read low 0.998 | S. cerevisiae deletion strains, locus YLR320W, strain mms22, active compounds read low 1.02 | S. cerevisiae deletion strains, locus YLR330W, strain CHS5, active compounds read low 1.01 | S. cerevisiae deletion strains, locus YLR342W, strain FKS1 (second series), active compounds read low 1 | S. cerevisiae deletion strains, locus YLR342W, strain FKS1, active compounds read low 1.02 | S. cerevisiae deletion strains, locus YLR357W, strain rsc2, active compounds read low 0.994 | S. cerevisiae deletion strains, locus YLR370C, strain arc18, active compounds read low 1.03 | S. cerevisiae deletion strains, locus YLR371W, strain rom2, active compounds read low 0.997 | S. cerevisiae deletion strains, locus YLR384C, strain iki3, active compounds read low 1.02 | S. cerevisiae deletion strains, locus YLR418C, strain cdc73, active compounds read low 0.97 | S. cerevisiae deletion strains, locus YML016C, strain PPZ1, active compounds read low 1 | S. cerevisiae deletion strains, locus YML032C, strain rad52, active compounds read low 0.984 | S. cerevisiae deletion strains, locus YML120C, strain ndi1, active compounds read low 0.997 | S. cerevisiae deletion strains, locus YML124C, strain tub3, active compounds read low 0.993 | S. cerevisiae deletion strains, locus YMR058W, strain fet3, active compounds read low 1.06 | S. cerevisiae deletion strains, locus YMR078C, strain ctf18, active compounds read low 0.999 | S. cerevisiae deletion strains, locus YMR125W, strain sto1, active compounds read low 1.02 | S. cerevisiae deletion strains, locus YMR129W, active compounds read low 1.02 | S. cerevisiae deletion strains, locus YMR205C, strain PFK2, active compounds read low 1.03 | S. cerevisiae deletion strains, locus YMR223W, strain ubp8, active compounds read low 0.994 | S. cerevisiae deletion strains, locus YMR231W, strain pep5, active compounds read low 1.03 | S. cerevisiae deletion strains, locus YMR263W, strain SAP30, active compounds read low 1.01 | S. cerevisiae deletion strains, locus YMR307W, strain GAS1, active compounds read low 1.03 | S. cerevisiae deletion strains, locus YNL067W, strain RPL9B, active compounds read low 1 | S. cerevisiae deletion strains, locus YNL071W, strain lat1, active compounds read low 1.02 | S. cerevisiae deletion strains, locus YNL128W, strain TEP1, active compounds read low 1.02 | S. cerevisiae deletion strains, locus YNL153C, strain GIM3, active compounds read low 0.994 | S. cerevisiae deletion strains, locus YNL183C, strain NPR1, active compounds read low 0.945 | S. cerevisiae deletion strains, locus YNL209W, strain ssb2, active compounds read low 1.02 | S. cerevisiae deletion strains, locus YNL224C, strain SQS1, active compounds read low 0.99 | S. cerevisiae deletion strains, locus YNL233W, strain BNI4, active compounds read low 1.01 | S. cerevisiae deletion strains, locus YNL248C, strain rpa49, active compounds read low 1.03 | S. cerevisiae deletion strains, locus YNL250W, strain rad50, active compounds read low 0.996 | S. cerevisiae deletion strains, locus YNL271C, strain bni1, active compounds read low 0.999 | S. cerevisiae deletion strains, locus YNL298W, strain CLA4, active compounds read low 0.997 | S. cerevisiae deletion strains, locus YNL307C, strain MCK1, active compounds read low 1 | S. cerevisiae deletion strains, locus YNL322C, strain KRE1 (second series), active compounds read low 1.03 | S. cerevisiae deletion strains, locus YNR049C, strain mso1, active compounds read low 1.01 | S. cerevisiae deletion strains, locus YNR052C, strain pop2, active compounds read low 1.01 | S. cerevisiae deletion strains, locus YOL006C, strain TOP1, active compounds read low 0.967 | S. cerevisiae deletion strains, locus YOL012C, strain htz1 0.591 | S. cerevisiae deletion strains, locus YOL147C, strain pex11, active compounds read low 1 | S. cerevisiae deletion strains, locus YOR001W, strain rrp6, active compounds read low 1.01 | S. cerevisiae deletion strains, locus YOR061W, strain CKA2, active compounds read low 1.01 | S. cerevisiae deletion strains, locus YOR069W, strain VPS5, active compounds read low 1.01 | S. cerevisiae deletion strains, locus YOR070C, strain gyp1, active compounds read low 1.02 | S. cerevisiae deletion strains, locus YOR080W, strain dia2, active compounds read low 1.03 | S. cerevisiae deletion strains, locus YOR083W, strain WHI5 (second series), active compounds read low 0.997 | S. cerevisiae deletion strains, locus YOR083W, strain WHI5, active compounds read low 0.993 | S. cerevisiae deletion strains, locus YOR106W, strain vam3, active compounds read low 1.02 | S. cerevisiae deletion strains, locus YOR136W, strain idh2, active compounds read low 0.991 | S. cerevisiae deletion strains, locus YOR144C, strain elg1, active compounds read low 0.998 | S. cerevisiae deletion strains, locus YOR184W, strain ser1, active compounds read low 0.993 | S. cerevisiae deletion strains, locus YOR231W, strain MKK1, active compounds read low 0.967 | S. cerevisiae deletion strains, locus YOR265W, strain rbl2, active compounds read low 1.02 | S. cerevisiae deletion strains, locus YOR270C, strain vph1, active compounds read low 1.05 | S. cerevisiae deletion strains, locus YOR290C, strain snf2, active compounds read low 1.02 | S. cerevisiae deletion strains, locus YOR316C, strain cot1, active compounds read low 1.01 | S. cerevisiae deletion strains, locus YPL051W, strain arl3, active compounds read low 1.03 | S. cerevisiae deletion strains, locus YPL078C, strain atp4, active compounds read low 1.03 | S. cerevisiae deletion strains, locus YPL106C, strain sse1, active compounds read low 0.984 | S. cerevisiae deletion strains, locus YPL240C, strain hsp82, active compounds read low 1.01 | S. cerevisiae deletion strains, locus YPL241C, strain CIN2, active compounds read low 1.01 | S. cerevisiae deletion strains, locus YPL256C, strain CLN2, active compounds read low 0.954 | S. cerevisiae deletion strains, locus YPR119W, strain clb2, active compounds read low 0.993 | S. cerevisiae deletion strains, locus YPR141C, strain kar3, active compounds read low 0.99 | S. cerevisiae deletion strains, locus YPR163C, strain tif3, active compounds read low 1 | S. cerevisiae deletion strains, locus YPR167C, strain met16, active compounds read low 0.996 | S. cerevisiae deletion strains, strain wtn01, active compounds read low 0.995 | S. cerevisiae strains, strain wild type, active compounds read low 1
